# Screening results as filed in PubChem BioAssay.
# TDP1 cell CPT – growth inhibition of DT40 Tdp1-/-;hTDP1 cells with camptothecin (screen for TDP1 inhibitors) | Potency, µM (series often up to 46.2 µM), inactives show at the top dose activity change, negative = growth inhibition, hits mostly inhibitors | chicken DT40 Tdp1-/-;hTDP1 cells + 20 nM CPT, ATP luminescence, 48 h | 420,000 compounds, 12% hits | AID 686979; also: % is scaled to controls: 0 for no effect and ±100 for the full control effect; nearly all actives have a fitted effect of over 55% in size
#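 Chicken DT40 Tdp1-/- cells stably complemented with human TDP1 were seeded at 400 cells/well in medium containing 20 nM camptothecin, exposed to pin-transferred compounds, and grown at 37 °C for at least 48 hr. Viability was read as ATP luminescence.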
# TDP1 cell noCPT – qHTS for Inhibitors of human tyrosyl-DNA phosphodiesterase 1 (TDP1): qHTS in cells in absence of CPT; DT40 Tdp1-/- hTDP1 cells, no CPT, ATP luminescence, 48 h; 420,000 compounds, 15% hits; Potency, µM (highest dose often 46.2 µM), inactives show top-dose activity change, negative = growth inhibition, actives largely listed as inhibitors; also: % is scaled to controls: 0 for no effect and ±100 for the full control effect; nearly all actives have a fitted effect of over 55% in size
#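 Luminescent ATP content (CellTiter-Glo) served as the growth readout. Knockout chicken DT40 cells expressing human TDP1 were exposed to compounds without camptothecin for a minimum 48 hr at 37 °C.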
# ClpP mod – qHTS Assay for Activators of ClpP; ATP-dependent Clp protease proteolytic subunit (Bacillus subtilis (strain 168)), P80244; purified B. subtilis ClpP, FRET peptide cleavage, 20 min; Potency, µM (doses to about 57.5 µM), for the others: at the top dose activity change, negative = active; 340,000 compounds, 1.9% hits; active = well fitted falling curve with a large enough effect; inconclusive = small, poorly fitted or top-dose-only effect; inactive = no such curve, though single readings can be large or run the other way; also: the source files actives as falling curves though it sought activators and does not explain the sign; nearly all actives have a fitted effect of over 65% in size
#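 FRET quenching reversal measured ClpP activation: 10 microg/mL B. subtilis ClpP at pH 8 with the FRET-FV decapeptide, read at 430 nm after 320 nm excitation. The 20-min minus 0-min signal was scaled between DMSO/no-enzyme wells and ADEP (5.8 microM final).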
# TDP1 block – TDP1 (human) enzyme inhibition | Q9NUW8 | recombinant TDP1, AlphaScreen DNA substrate cleavage | Potency, µM (series often up to 130 µM), for inactives: at the highest dose activity change, negative = inhibition, most hits filed as inhibitors | 350,000 compounds, 0.28% hits | AID 485290; also: % is scaled to controls: 0 for no effect and ±100 for the full control effect; nearly all actives have a fitted effect of over 40% in size
#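 Recombinant E. coli-expressed Tdp1 (1 nM) preincubated with compound 15 min at RT, then 5'-biotin/3'-phosphotyrosine-FITC DNA substrate (15 nM) added for 5 min. AlphaScreen beads (10 ug/ml) added, 10 min RT; tyrosine-FITC cleavage read as signal loss.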
# Numbers without * were called inactive; u = inconclusive; x = no result shown; [ ] = another dose, or the depositor's remark. Rows were chosen to be rich in hits. Some 17% of all compounds tested hit in one or more screens of this group. Unless noted, calls follow the shape of the dose curve; as a rule, active = well fitted curve in the direction sought with a large enough effect; inconclusive = small, poorly fitted or top-dose-only effect, or another doubt; inactive = no such curve, though single readings can be large; an effect the other way counts as inactive or inconclusive. Potency is read from the fitted curve at half-maximal effect.
SMILES,TDP1 cell CPT,TDP1 cell noCPT,ClpP mod,TDP1 block
CC1CCCCN1S(=O)(=O)c1cc2c(=O)nc3ccccn3c2cc1Cl (stereo unspecified),1%,-18%,4%,5%
Cc1occc1C(=O)N/N=C/C1=C(N2CCOCC2)C(=C\c2ccc(Cl)cc2Cl)/CC1,u,7.3µM*,-3%,2%
O=C(c1noc2c1CCCC2)N1CCN(C(c2ccccc2)c2ccccc2)CC1,x,x,x,0%
CN1C(=O)C(CC(=O)NCC2CCCCC2)SC1=Nc1ccccc1 (stereo unspecified),u,u,1%,7%
COc1ccc(-c2noc(-c3csc([C@@H]4O[C@H](CO)[C@H](O)[C@H](O)[C@H]4O)n3)n2)cc1OC,-5%,14%,-1%,x
COc1ccc(-n2c(=O)c(-c3ccccc3)nc3cnc(N4CCNCC4)nc32)cc1,-9%,5%,x,x
CCNC(=S)Nc1scc(-c2ccccc2)c1C(=O)OCC,u,23µM*,0%,2%
O=C(CSc1ccc(-c2ccccn2)nn1)Nc1ccc(F)c(F)c1,21µM*,21µM*,0%,2%
C[C@@H]1CN([C@@H](C)CO)C(=O)CCCn2nncc2CO[C@H]1CN(C)C(=O)C1CC1,16%,2%,0%,x
Fc1cccc(Cl)c1Cn1nnc2c(NCc3ccncc3)ncnc21,23µM*,u,-2%,-6%
Cc1cccc(NC(=O)/C(C#N)=C/c2ccc(Cl)cc2)n1,-13%,-16%,-11%,x
Cc1ccc2[nH]c3c(c2c1)CN(C(=O)CN1CCN(c2ccccc2F)CC1)CC3,x,x,x,5%
COc1ccc(-c2cc(=O)oc3cc(OC(C)C(=O)NCc4ccccn4)ccc23)cc1 (stereo unspecified),21µM*,u,-12%,x
CCSc1ccccc1C(=O)Nc1ccc([N+](=O)[O-])cc1OC,u,21µM*,-8%,1%
COc1ccc(/C=C/C(=O)c2cc3cccc(OC)c3oc2=O)cc1,u,23µM*,x,6%
CCCCCOC(=O)C1=C(C)NC(=O)NC1c1ccc2c(c1)OCO2 (stereo unspecified),-13%,-30%,0%,x
Cc1ccc(NS(=O)(=O)c2ccc(C(=O)NCc3cccnc3)cc2)cc1,u,15µM*,4%,4%
C=CCc1cc(C=O)cc(OC)c1OCc1ccc(Cl)cc1,u,18µM*,2%,-4%
CC(C)CC(=O)NC(c1cccs1)c1ccc2cccnc2c1O (stereo unspecified),2.9µM*,0.58µM*,x,-6%
Cc1ccc(O)c(C2=Nc3ccccc3N=C(c3ccco3)C2)c1,u,13µM*,-1%,5%
CN(/N=C/c1ccc(O)cc1O)c1nc(-c2ccccc2)cc(-c2ccccc2)n1,21µM*,12µM*,-1%,4%
c1ccc(CCCN2CCN(c3ccccc3)CC2)cc1,13%,-7%,0%,x
Cc1ccc2[nH]c(O)c(N=NC(=O)c3ccc(NS(=O)(=O)c4cccs4)cc3)c2c1,15µM*,u,2%,x
COc1ccc(N=C2S/C(=C\c3cc(C)n(C)c3C)C(=O)N2C)cc1,u,6.5µM*,-19%,12%
COC(=O)c1cc(S(=O)(=O)NCc2ccccc2)c[nH]1,-10%,-9%,0%,x
SMILES,TDP1 cell CPT,TDP1 cell noCPT,ClpP mod,TDP1 block
COc1cc(C2c3c(-c4ccccc4)n[nH]c3C(=O)N2c2ccc(C(=O)O)cc2)ccc1O (stereo unspecified),6%,15%,1%,5%
CCOc1ccc(NC(=O)COc2ccc(S(=O)(=O)N3CCOCC3)cc2)cc1,3.3µM*,u,2%,1%
COc1ccccc1NC(=S)N/N=C1\CC(C)(C)Oc2ccc(O)cc21,u,u,25µM*,11%
O=C(O)C1CC=CCC1C(=O)N1CCN(c2nc(-c3ccccc3Cl)c3cc(Br)ccc3n2)CC1 (stereo unspecified),-29%,u,-4%,-3%
CCOc1ccc(NC(=O)CSC2=Nc3ccccc3C3=NC(CC(=O)NCc4ccco4)C(=O)N23)cc1 (stereo unspecified),15µM*,23µM*,-3%,7%
Cc1ccc(-c2cn(-c3ccc(OC(F)F)cc3)c3[n+]2CCCCC3)cc1,0.65µM*,1µM*,-2%,7%
C=C1CCC(OC(C)=O)C2(C)CCC3C(C)C(=O)OC3C12O (stereo unspecified),0%,0%,x,x
Cc1ccc(Nc2c(-c3ccco3)nc3ccccn23)cc1,-14%,u,25µM*,-1%
CC1(C(=O)NS(=O)(=O)c2ccccc2Cl)CCN1C(=O)Cc1ccccc1Cl (stereo unspecified),-1%,1%,1%,x
COc1ccc2[nH]cc(CCNc3ncnc4ccc(-c5ccccc5C#N)cc34)c2c1,u,18µM*,x,12%[56.1 µM]
O=c1nc2n(-c3ccccc3F)c3ccccc3cc-2c(=O)[nH]1,u,u,4%,3%
Cn1cccc1C(=O)C(=O)Nc1ccccc1C(F)(F)F,-23%,-19%,x,1%
O=[N+]([O-])c1ccccc1N/N=C1\CC2CC=CC12 (stereo unspecified),-21%,-27%,1%,10%
O=C1C(C=Nc2ccccc2O)=C(O)c2ccccc21,3.3µM*,1.3µM*,1%,1%
COc1ccc(NC(=O)c2ccccc2NS(C)(=O)=O)cc1OC,21µM*,10µM*,-2%,1%
CCN(CC)S(=O)(=O)c1ccc2c(c1)N(CC(=O)N(C)Cc1ccccc1)C(=O)CO2,u,26µM*,-15%,2%
O=C(NCc1cccnc1)OC1CC2CC1[C@H]1CCCCN1C2=O (stereo partly specified),13%,-2%,-2%,x
Cc1cc2c(cc3c(=O)n(CC(=O)NCCCN4CC(C)CC(C)C4)ncn32)s1 (stereo unspecified),5%,10%,1%,3%
CSc1cccc(NC(=O)C2CCCN(S(=O)(=O)c3ccc(F)cc3)C2)c1 (stereo unspecified),10µM*,8.2µM*,1%,5%
COc1c(Cl)cc(Cl)cc1/C=N/NC(=O)c1nnn(-c2nonc2N)c1CN1CCC(C)CC1,15µM*,u,1%,1%
CCNC(=O)CC1C(=O)N(c2ccc(C)cc2)C(=O)N1Cc1ccc(C)cc1 (stereo unspecified),-6%,3%,-1%,-4%
Cc1nn(CC(=O)Nc2sc3c(c2C#N)CCC(C(C)(C)C)C3)c(C)c1[N+](=O)[O-] (stereo unspecified),26µM*,18µM*,1%,4%
CCC(CC)=NNc1cccc([N+](=O)[O-])c1,-13%,-27%,1%,3%
N#Cc1nc(Cc2cccc3ccccc23)oc1NCc1ccc(F)cc1,u,21µM*,-2%,6%
Cc1c[nH]c2cccc(OCC(CNC(C)(C)C)OC(=O)c3ccccc3)c12 (stereo unspecified),-16%,-27%,0%,x
O=C1COc2ccc(-c3n[nH]c(=O)c4ccccc34)cc2N1,-10%,u,x,4%
